Results filed as inconclusive are left out. Values without a mark were called inactive. Activity calls are given as the source filed them. Calls come from the whole dose curve; as a rule, active = well fitted curve in the direction sought with a large enough effect; inconclusive = small, poorly fitted or top-dose-only effect, or another doubt; inactive = no such curve, though single readings can be large; an effect the other way counts as inactive or inconclusive.

Assay [1] deals with Cellular tumor antigen p53 (Homo sapiens) (UniProt P04637). As to the kind of experiment: Primary qHTS for small molecule compounds that upregulate eGFP-tagged delta133p53alpha (in N-terminal) cells. (AID 2060322).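 For activation: series mostly up to about 56 µM; 0% = DMSO vehicle and 100% = reference activator.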 Note: nearly all actives have a fitted effect of over 75% in size. Note: potency is the fitted concentration of half-maximal effect. The following applies: NCI-H358 eGFP-delta133p53alpha fluorescence, 24 h; activation: stronger effect = higher value. A digest of the protocol:
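NCI-H358 cells pre-induced 24 h with 10 ng/ml doxycycline to express N-terminal eGFP-delta133p53alpha, then dosed 24 h at 37C without doxycycline; fixed, Hoechst-stained, GFP intensity by laser scanning cytometry, normalized to DMSO (0%) and 57.5 uM 5-azacytidine (100%).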
A general note: Quantitative high-throughput screening tests each substance at several concentrations.

Assay [2] deals with Aldehyde dehydrogenase, mitochondrial (Homo sapiens) (UniProt P05091). As to the kind of experiment: qHTS for Inhibitors of the Aldehyde Dehydrogenase Family (ALDH2) Primary screen (AID 2061308).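 Note: plate controls were vehicle for no effect and reference inhibitor for full effect; nearly all actives have a fitted effect of over 55% in size.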
For assay [3], the target named is Retinaldehyde dehydrogenase 3 (Homo sapiens) (UniProt P47895). As to the kind of experiment: qHTS for Inhibitors of the Aldehyde Dehydrogenase Family (ALDH1A3) Primary screen (AID 2061315).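 Note: plate controls were DMSO vehicle for no effect and reference inhibitor for full effect.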

Sequence of Cellular tumor antigen p53 (Homo sapiens) (P04637 whole entry, looked up): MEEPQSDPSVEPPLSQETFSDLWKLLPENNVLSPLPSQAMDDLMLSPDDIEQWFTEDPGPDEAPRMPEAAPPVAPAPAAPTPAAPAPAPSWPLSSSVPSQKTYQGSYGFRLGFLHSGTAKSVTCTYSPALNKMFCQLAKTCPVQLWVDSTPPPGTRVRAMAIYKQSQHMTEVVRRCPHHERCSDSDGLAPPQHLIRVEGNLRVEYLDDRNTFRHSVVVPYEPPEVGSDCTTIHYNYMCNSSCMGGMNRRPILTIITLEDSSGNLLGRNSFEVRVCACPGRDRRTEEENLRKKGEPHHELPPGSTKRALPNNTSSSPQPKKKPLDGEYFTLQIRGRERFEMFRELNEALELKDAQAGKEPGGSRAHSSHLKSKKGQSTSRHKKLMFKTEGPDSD

Take `CC1(C)CCCC2(C)C3=C(C(=O)OC3O)C(O)CC12` (stereo unspecified): in assay [1], the activation is 9.92%. In addition, the Potency entry in assay [2] and in assay [3] was “inactive” each time.

As for `Cc1ccc(C)c(NC(=O)CNS(=O)(=O)c2ccc3[nH]c(=O)oc3c2)c1`, the activation in assay [1] was 17%. The Potency result in assay [2] and in assay [3] was “inactive” each time.

Consider `COc1cc(C(C)=O)ccc1O[C@@H]1O[C@H](CO)[C@@H](O)[C@H](O)[C@H]1O`, for which the activation in assay [1] was -7.63%. In addition, the Potency result in assay [2] and in assay [3] was “inactive” in each case.

In the case of `COCC1OC(n2cnc3c(=O)[nH]cnc32)C(O)C1O` (stereo unspecified), the activation in assay [1] was 6.11%. The Potency result in assay [2] and in assay [3] was “inactive” each time.

Turning to `CC1CCC2(C(=O)O)CCC3(C)C(=CCC4C5(C)CCC(OC(=O)/C=C/c6ccccc6)C(C)(C)C5CCC43C)C2C1C` (stereo unspecified), in assay [1], the activation is -8.4%. The Potency entry in assay [2] and in assay [3] was “inactive” in each case.

`C=C(C(=O)O)[C@@H]1CC[C@@]2(C)CCC[C@@](C)(O)[C@@H]2C1`: the activation in assay [1] was 10.7%. The Potency result in assay [2] and in assay [3] was “inactive” in each case.

As for `COc1c2c(c(C)c3c1C(=O)OC3)OC1(C)CC(O)C(C(C)(C)O)C(C)(CCC(=O)O)C1C2` (stereo unspecified), the activation in assay [1] was 8.4%. Further, the Potency entry in assay [2] and in assay [3] was “inactive” throughout.

With `CC1C(O)C(O)C2C(C(=O)OCCc3ccc(O)cc3)=COC(O[C@@H]3O[C@H](CO)[C@@H](O)[C@H](O)[C@H]3O)C12` (stereo partly specified), the activation in assay [1] is 11.5%. Moreover, the Potency result in assay [2] and in assay [3] was “inactive” in each case.

Consider `C=C(C)C(=O)OC1CC(CO)CCC/C(CO)=C/C2OC(=O)C(=C)C21` (stereo unspecified), for which the Potency in assay [1] was 14.8 µM (active). Also, the Potency entry in assay [2] and in assay [3] was “inactive” in each case.

On to `CC(C)C1(O)NC(=O)C(CC2(O)c3ccccc3N3C(=O)C(C)(C)NC32)n2c1nc1ccccc1c2=O` (stereo unspecified), for which the activation in assay [1] was -3.05%. Also, the Potency entry in assay [2] and in assay [3] was “inactive” each time.

For the compound `C=C1CC2(C(=O)O)CC1CCC2C1(C)CCCC2(C)C(=O)OC(O)C21` (stereo unspecified), the activation in assay [1] was -6.87%. In addition, the Potency entry in assay [2] and in assay [3] was “inactive” throughout.

In the case of `C/C=C1\[C@H](O[C@@H]2O[C@H](CO)[C@@H](O)[C@H](O)[C@H]2O)OC=C(C(=O)OC)[C@H]1CC(=O)O`, in assay [1], the activation is 3.82%. Besides, the Potency entry in assay [2] and in assay [3] was “inactive” in each case.

Take `COC(=O)C[C@@H]1C(C(=O)O)=CO[C@@H](O[C@@H]2O[C@H](CO)[C@@H](O)[C@H](O)[C@H]2O)/C1=C\COC(=O)/C=C\c1ccccc1`: in assay [1], the activation is 26%. The Potency result in assay [2] and in assay [3] was “inactive” throughout.

`C=C1C(=O)OC2CC(C)=C(C(C)CCCO[C@@H]3O[C@H](CO)[C@@H](O)[C@H](O)[C@H]3O)C(O)C12` (stereo partly specified): the activation in assay [1] was -18.3%. Also, the Potency result in assay [2] and in assay [3] was “inactive” throughout.

Take `CN1C(=O)c2ccccc2NC(=O)[C@]12O[C@@H]2c1cccc(O)c1`: the activation in assay [1] is -1.53%. For the same compound, the Potency entry in assay [2] and in assay [3] was “inactive” each time.

Consider `CC1OC(OC2C(O)C(OC3CCC4(C)C(CCC5(C)C4CC=C4C6CC(C)(COC7OC(CO)C(O)C(O)C7O)CC(O)C6(C)CCC45C)C3(C)C)OC(C(=O)O)C2O)C(O)C(O)C1OC1OCC(O)C(O)C1O` (stereo unspecified), for which, in assay [1], the activation was -4.46%. Moreover, the Potency entry in assay [2] and in assay [3] was “inactive” throughout.

As for `C[C@]12C=CC(=O)C=C1CC[C@@H]1[C@@H]2[C@@H](O)C[C@@]2(C)[C@H]1CC[C@]2(O)C(=O)COC(=O)CCC(=O)O`, the activation in assay [1] is 13%. Also, the Potency result in assay [2] and in assay [3] was “inactive” in each case.

Regarding `C/C=C\NC(=O)C1NC(=O)C(CC(N)=O)NC(=O)C(NC(=O)C(=O)C(C)CC)Cc2ccc(O)c(c2)-c2cccc3c2NC(=O)C3(O)C1O` (stereo unspecified), the activation in assay [1] was 3.82%. For the same compound, the Potency entry in assay [2] and in assay [3] was “inactive” each time.

On to `Fc1ccccc1-c1nc2ccn(Cc3ccc(-c4ccc(C(F)(F)F)cc4C(F)(F)F)nn3)cc-2n1`, for which, in assay [1], the activation was 17%. Moreover, the Potency result in assay [2] and in assay [3] was “inactive” in each case.

On to `COC1OC(O)C2(CCC3(O2)C(C)CC2OC(=O)C4(C)CCCC3(C)C24)C1O` (stereo unspecified), for which, in assay [1], the activation was 9.92%. The Potency result in assay [2] and in assay [3] was “inactive” each time.

In the case of `C/C=C/C=C/C=C/C(=O)O[C@@H]1[C@@H](OC)C2=C(C(=O)N(C(C)C(=O)O)C2)[C@@]2(C)CCCC(C)(C)[C@H]12` (stereo partly specified), the activation in assay [1] is -2.68%. The Potency result in assay [2] and in assay [3] was “inactive” each time.

As to `CCC(=O)O[C@]1(C(=O)CCl)[C@@H](C)C[C@H]2[C@@H]3C[C@H](F)C4=CC(=O)C=C[C@]4(C)[C@@]3(F)[C@@H](O)C[C@@]21C`, in assay [1], the activation was 17.9%. For the same compound, the Potency entry in assay [2] and in assay [3] was “inactive” each time.

Regarding `CCC(C)C(=O)O[C@@H]1[C@@H](O)[C@@H](O[C@H]2O[C@H](CO)[C@@H](O)[C@H](O)[C@H]2O)O[C@H](CO)[C@H]1O` (stereo partly specified), the activation in assay [1] is -2.29%. Also, the Potency entry in assay [2] and in assay [3] was “inactive” each time.

`COC(=O)C1=CO[C@@H](O[C@@H]2O[C@H](CO)[C@@H](O)[C@H](O)[C@H]2O)[C@@H]2[C@@H](C)[C@@H](OC(=O)/C=C/c3ccccc3)[C@@H](O)[C@H]12`: in assay [1], the activation was -5.34%. For the same compound, the Potency result in assay [2] and in assay [3] was “inactive” in each case.

With `C=C1CCCC2(C)CC3(OC)OC(=O)C(C)=C3CC12` (stereo unspecified), in assay [1], the activation was 16.1%. Moreover, the Potency result in assay [2] and in assay [3] was “inactive” throughout.

`CC1(C)CC[C@]2(C(=O)O[C@@H]3O[C@H](CO)[C@@H](O)[C@H](O)[C@H]3O)CC[C@]3(C)C(=CCC4[C@@]5(C)C[C@H](O)[C@H](O[C@@H]6OC[C@@H](O)[C@H](O)[C@H]6O)[C@@](C)(CO)C5CC[C@]43C)C2C1` (stereo partly specified): in assay [1], the activation is 11.6%. The Potency entry in assay [2] and in assay [3] was “inactive” each time.

For the compound `C=C1C2(C)CC3C4(C)C=CC(=O)OC(C)(C)C4CCC3(C)C1(C(=O)OC)C(=O)C(C)(O)C2=O` (stereo unspecified), the activation in assay [1] is -21.4%. The Potency entry in assay [2] and in assay [3] was “inactive” each time.
